Laboratory results reported in PubChem BioAssay (NCATS).
Inconclusive results are not listed. Activity calls are given as the source filed them. Calls come from the whole dose curve; as a rule, active = well fitted inhibition curve with a large enough effect; inconclusive = small, poorly fitted or top-dose-only effect; inactive = flat fitted curve, though single readings scatter.

Assays:
KB-3-1 = assay: Cytotoxic Profiling of Annotated Libraries Using Quantitative High-Throughput Screening (AID 1296008); details: Five cell lines viability, CellTiter-Glo ATP luminescence, 48-72 h; max response: hits give low values; for max response: % is set by controls: 0 for no effect and ±100 for the full control effect
In short: (§1)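 Cells exposed to compounds for 48 or 72 hr at 37 degrees Celsius. Viability read as ATP-coupled luminescence with CellTiter-Glo after 10 min at room temperature.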

NIH3T3 [1] = assay: as above; details: Five cell lines viability, CellTiter-Glo ATP luminescence, 48-72 h; max response: hits give low values
In short: as §1

HEK293T = assay: qHTS assay to identify novel small-molecules to repurpose for Merkel cell carcinoma treatment (AID 1296009); details: MCC and control cell lines, CellTiter-Glo viability, 72 h; at 44.8 µM (top of the series) unless noted
In short: (§2)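 Cells were incubated with compound for 72 hr at 37 degree celsius before CellTiter-Glo addition. Luminescence was normalized with no-cell wells as full cytotoxicity and DMSO as baseline.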

NIH3T3 [2] = assay: as above; details: MCC and control cell lines, CellTiter-Glo viability, 72 h; at 44.8 µM (top of the series) unless noted
In short: as §2

Measured: max response
Note: nearly all actives have a fitted effect of over 60% in size.

CC1CCC2(OC1)OC1CC3C4CCC5C[C@@H](O[C@@H]6O[C@H](CO[C@@H]7OC[C@@H](O)[C@H](O)[C@H]7O)[C@H](O)[C@H](O)[C@H]6O)CC[C@]5(C)C4CC[C@]3(C)C1C2C (stereo partly drawn)
inactive: KB-3-1 9.78% | NIH3T3 [1] | HEK293T inactive [at 17.4 µM] | NIH3T3 [2] inactive [at 17.4 µM]

C=C(C(=O)OC)C1C(O)CC2(C)C(=O)CCC(O)(CO)C2C1O (stereo not drawn)
inactive: KB-3-1 -0.746% | NIH3T3 [1] | NIH3T3 [2]

CC(O)/C=C/C1OC(=O)CC1Nc1ccc(C(=O)O)cc1 (stereo not drawn)
inactive: KB-3-1 5.7% | NIH3T3 [1] | NIH3T3 [2]

CC1CC(O)C2(OC1=O)OC1C(O)C3C4CCC5CC(OC6OC(CO)C(O)C(O)C6OC6OC(C)C(O)C(O)C6O)CCC5(C)C4CCC3(C)C1C2C (stereo not drawn)
inactive: KB-3-1 | NIH3T3 [1] | HEK293T inactive [at 17.4 µM] | NIH3T3 [2] inactive [at 17.4 µM]

C[C@@H]1O[C@@H](O[C@H]2[C@H](OC(=O)[C@]34CCC(C)(C)C[C@H]3C3=CCC5[C@@]6(C)C[C@H](O)[C@H](O[C@@H]7O[C@H](CO)[C@@H](O)[C@H](O)[C@H]7O)[C@@](C)(CO)C6[C@H](O)C[C@@]5(C)[C@]3(C)C[C@H]4O)OC[C@H](O)[C@@H]2O)[C@H](O)[C@H](O)[C@H]1O[C@@H]1OC[C@@H](O)[C@H](O[C@H]2OC[C@](O)(CO)[C@H]2O)[C@H]1O (stereo partly drawn)
inactive: KB-3-1 3.95% | NIH3T3 [1] | NIH3T3 [2] inactive [at 9.27 µM]

c1cc(OCCCN2CCCCC2)ccc1CN1CCCCC1
inactive: KB-3-1 -5.63% | NIH3T3 [1] | NIH3T3 [2]

C=CC(C)(O)C(O)CC1C(C)(O)C(O)C(O)C2C(C)(C)CCCC21C (stereo not drawn)
inactive: KB-3-1 -10.5% | NIH3T3 [1] | NIH3T3 [2]
